Shown are actives, neighbours in structure and some others; about 19% of the full set was active somewhere.
IL-1B inflam inh: qHTS for Inhibitors of Inflammasome Signaling: IL-1-beta AlphaLISA Primary Screen | 4.7% of 360,000 active | THP-1 LPS/ATP IL-1B secretion, AlphaLISA, 16 h; hits give low values | AID 743279, 2014 | activity change, % at 57.5 µM; in the data active = activity change below about -50%; inconclusive = mostly about -30% to -49%; also: % is scaled to controls: 0 for no effect and ±100 for the full control effect
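Secreted IL-1B measured by AlphaLISA bead assay after 16 h compound exposure of THP-1 cells; compounds (final up to 57.5 uM) added 1 h before LPS (250 ng/mL) and ATP (1.25 mM) stimulation; lower signal means less secretion.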
TDP1 cell CPT: qHTS for Inhibitors of human tyrosyl-DNA phosphodiesterase 1 (TDP1): qHTS in cells in presence of CPT | chicken DT40 Tdp1-/-;hTDP1 cells + 20 nM CPT, ATP luminescence, 48 h | Potency, µM (top dose mostly 46.2 µM), for the others: at the highest dose activity change, negative = growth inhibition, hits mostly inhibitors | 12% of 420,000 active; also: potency is read from the fitted curve at half-maximal effect; % is scaled to controls: 0 for no effect and ±100 for the full control effect; nearly all actives have a fitted effect of over 55% in size
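Chicken DT40 Tdp1-/- cells complemented with human TDP1, 400 cells/well, exposed to compounds plus 20 nM camptothecin for at least 48 h at 37 C; viability read as ATP content by CellTiter-Glo luminescence.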
SW480 rerep: A quantitative high throughput screen for small molecules that induce DNA re-replication in SW480 colon adenocarcinoma cells. SW480 DNA re-replication, Hoechst DNA content imaging, 48 h. Potency, µM (top dose mostly 46.1 µM), for inactives: top-dose re-replication activation, hits mostly activators. 1.8% of 340,000 active. AID 624297, 2012; also: potency is read from the fitted curve at half-maximal effect; % of control where 0% means no effect; nearly all actives have a fitted effect of over 55% in size
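Compounds, transferred as 23 nL by pin tool, were incubated with cells for 48 hr; DNA content per nucleus was then quantified by Hoechst staining and fluorescence plate imaging.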
BCR signal inh: qHTS Assay to Find Inhibitors of Chronic Active B-Cell Receptor Signaling. AID 493014, 2011. Potency, µM (titrated, usually from 46.1 µM), inactives show at the highest dose activity change, negative = inhibition, usual class: inhibitors. ABC-DLBCL IkBa-CBG/CBR reporter, luminescence ratio, 4 h. 0.05% of 340,000 active; active = well fitted inhibition curve with a large enough effect in the signal ratio, with a control signal flat, not every such curve was filed as active; inconclusive = small, poorly fitted or top-dose-only effect, or effect the other way, or a change in a side signal; the % refers to the signal ratio;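 also: potency is read from the fitted curve at half-maximal effect; plate controls were basal doxycycline-induced cells for no effect and cells given 10 µM MG132 for full effect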
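Doxycycline induced both beetle luciferases in TMD8 lymphoma cells; IKK-driven degradation limits the IkappaBalpha-fused green signal, while red luminescence normalises for cell number and nonspecific effects. Compounds tested up to 46 uM, 4 hrs.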
MCF10A rereplic: A quantitative high throughput screen for small molecules that induce DNA re-replication in MCF 10a normal breast cells. MCF 10A DNA re-replication, Hoechst nuclear intensity, 48 h. Potency, µM (top dose mostly 46.1 µM), for inactives: at the top dose activity, positive = re-replication, hits mostly activators. 2.9% of 350,000 active. AID 624296, 2012; also: potency is read from the fitted curve at half-maximal effect; % of control where 0% means no effect; nearly all actives have a fitted effect of over 50% in size
TDP1 cell noCPT: qHTS for Inhibitors of human tyrosyl-DNA phosphodiesterase 1 (TDP1): qHTS in cells in absence of CPT | DT40 Tdp1-/- hTDP1 cells, no CPT, ATP luminescence, 48 h | Potency, µM (highest dose often 46.2 µM), inactives show at the highest dose activity change, negative = growth inhibition, most hits filed as inhibitors | 15% of 420,000 active | AID 686978, 2013; also: potency is read from the fitted curve at half-maximal effect; % is scaled to controls: 0 for no effect and ±100 for the full control effect; nearly all actives have a fitted effect of over 55% in size
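Chicken DT40 Tdp1-/- cells stably complemented with human TDP1 were seeded at 400 cells/well with DMSO in place of 20 nM camptothecin. After compound pinning, cells grew at least 48 hr at 37 °C; viability read by CellTiter-Glo luminescence.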
Numbers without * were called inactive; i = inactive; ? = inconclusive; . = no result shown; [ ] = remark or other dose. Unless noted, calls follow the shape of the dose curve; as a rule, active = well fitted curve in the direction sought with a large enough effect; inconclusive = small, poorly fitted or top-dose-only effect, or another doubt; inactive = no such curve, though single readings can be large; an effect the other way counts as inactive or inconclusive.

SMILES | IL-1B inflam inh | TDP1 cell CPT | SW480 rerep | BCR signal inh | MCF10A rereplic | TDP1 cell noCPT
CCc1ccc(OCCOCC(O)CN2CCN(Cc3ccc(Cl)cc3)CC2)cc1 (configuration not stated) | -53* | 18µM* | ? | -11% | 15µM* | ?
Cc1ccc2cc(C(c3nnnn3C3CCCC3)N(Cc3ccccc3)Cc3ccco3)c(=O)[nH]c2c1 (configuration not stated) | -14 | 21µM* | ? | 0% | 4% | ?
Cc1nccn1CCCNC(=O)CC1C(=O)NCCN1Cc1ccc(F)cc1Cl (configuration not stated) | 5 | 1% | 7% | -11% | 18% | 0%
CC(C)C[C@H](NC(=O)OC(C)(C)C)C(=O)N[C@@H](CO)[C@H](O)[C@@H]1C[C@@H]1C(=O)NC1CC1 | 10 | 1% | -1% | 0% | -3% | -16%
Cc1ccc(OCCn2cc(C(=O)c3cccs3)c3ccccc32)cc1 | . | 18µM* | . | . | . | 13µM*
COc1ccc(C2CC(c3cccs3)=NN2S(C)(=O)=O)cc1 (configuration not stated) | -8 | 1% | 6% | 6% | -1% | -3%
O=C(NCc1ccccc1Cl)c1ccc2c(c1)OCO2 | -15 | ? | -4% | ? | -56% | 16%
Cc1ccc(SCc2[nH]nc3c2C(c2ccco2)C(C#N)=C(N)O3)cc1 (configuration not stated) | -20 | ? | 6% | -5% | ? | ?
Cc1cccc(NC(c2ccccc2F)c2ccc3ccc(C)nc3c2O)n1 (configuration not stated) | . | ? | . | -9% | . | 23µM*
Cc1oc2ncn(C)c(=O)c2c1C(=O)NCc1ccccc1 | . | 0% | . | . | . | -23%
O=C(NCCCNC(=O)c1ccc(-c2cccc(Cl)c2)o1)c1cnccn1 | ? | -15% | -4% | 0% | -2% | ?
CCOCCCNC(=S)N1CCN(Cc2ccc3c(c2)OCO3)CC1 | 17 | -14% | -2% | -19% | 6% | -26%
COc1ccccc1CC(=O)Nc1ccc([N+](=O)[O-])cc1O | -63* | -4% | -5% | ? | ? | -29%
CCCCNC(=O)c1nn2c(C(F)(F)F)cc(-c3ccc(OC)cc3)nc2c1Br | 25 | 23µM* | ? | 3% | ? | ?
O=C(C[n+]1ccc(Cl)c2ccc(Cl)cc21)c1ccc(F)cc1 | . | 10µM* | . | . | . | 3.5µM*
O=C(COC(=O)CNS(=O)(=O)/C=C/c1ccccc1)Nc1cc(S(=O)(=O)N2CCCCC2)ccc1Cl | 42 | -29% | -3% | 2% | 8% | 0%
CCOc1ccc(CNC(=O)c2cc3c(=O)n(Cc4cccs4)ccc3nc2C)cc1 | . | 9.2µM* | . | . | . | ?
CC(CNC(=O)CN1C(=O)c2cccnc2Oc2ccc(Cl)cc21)c1ccccc1 (configuration not stated) | 2 | ? | -7% | 0% | 1% | ?
COc1ccc(C2(c3ccc(OC(C)=O)cc3OC(C)=O)CC(c3ccccc3)NC(=S)N2)cc1 (configuration not stated) | -22 | ? | i[1.84 µM] | -15% | 5% | ?
O=C(c1ccc2c(c1)OCO2)C1CCCN(Cc2ccccc2OC(F)F)C1 (configuration not stated) | -26 | 16µM* | 2% | -1% | ? | ?
CCCNC(=O)C1CCN(c2cc(-c3ccccc3)nc3ncnn23)CC1 | -4 | ? | -8% | 5% | -4% | -17%
O=C(N/N=C/c1ccc(F)cc1)c1c(O)c2ccccc2[nH]c1=O | 0 | 4.6µM* | . | -1% | ? | 5.2µM*
COC(=O)c1ccc(N2CCN(C)CC2)c(NC(=O)COc2ccccc2Cl)c1 | -11 | 21µM* | -4% | -10% | 0% | 23µM*
